Read-out in assay [1]: Interleukin-8 (IL8), CXCL8 (gene 3576)
Nature of the assay: BSK_3C_IL8: BioMAP Diversity Plus: 3C Assay for Interleukin-8 (IL8) Biomarker Activity (AID 2283020). Conditions: primary human endothelial cells (HUVEC); actives raise or lower the signal. The method, boiled down:
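Using DMSO-treated wells as the baseline, bidirectional curve fitting was applied to ELISA-measured IL-8 from human umbilical vein endothelial cultures sampled 24 h after compound addition.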

Read-out in assay [2]: Monokine induced gamma interferon (MIG), CXCL9 (gene 4283)
In words: BSK_3C_MIG: BioMAP Diversity Plus: 3C Assay for Monokine induced gamma interferon (MIG) Biomarker Activity (AID 2283021).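 On AC50: MIG protein level measured by immunoassay in the treated endothelial cultures.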 Conditions: primary human endothelial cells (HUVEC); actives raise or lower the signal. In outline: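 ELISA-measured MIG in dosed HUVEC 3C cultures at 24 h, analysed by bidirectional fitting with DMSO defining baseline activity.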

Assay [3] concerns the target human Vitamin D Receptor (VDR), VDR (gene 7421) (UniProt P11473). Nature of the assay: ATG_VDR_TRANS: Attagene TRANS-FACTORIAL HepG2 Assay for human Vitamin D Receptor (VDR) (AID 2283022; active means hit-call score of the fitted dose curve at least 0.9, where 1 is the maximum). In outline: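 Fluorescence of labelled reporter cDNA fragments, resolved by capillary electrophoresis, gives mRNA induction after 24 h treatment of HepG2 cells carrying transfected Gal4-fusion reporter units. Activity is fitted in the positive direction with DMSO as baseline.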

A short description of assay [4]: BSK_3C_SRB: Viability Assessment in the BioMAP Diversity Plus: 3C Assay (AID 2283023).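 Further: fitted both ways against DMSO so a hit may be signal rise or drop.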 To be noted: primary human endothelial cells (HUVEC). In outline: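 Cells were dosed with chemical, cultured 24 h, fixed with 10% TCA, stained with 0.1% SRB and read at 560 nm. Human umbilical vein endothelium was used; DMSO served as negative control and baseline.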
Read-out in assay [5]: Matrix Metallopeptidase 1 (MMP1), MMP1 (gene 4312)
In words: BSK_BE3C_MMP1: BioMAP Diversity Plus: BE3C Assay for Matrix Metallopeptidase 1 (MMP1) Biomarker Activity (AID 2283024). To be noted: primary human bronchial epithelial cells; actives raise or lower the signal. The method, boiled down:
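In this multiplexed primary-cell system, human bronchial epithelium received chemicals for 24 h before an ELISA for MMP1. Values reflect bidirectional fits normalised to the DMSO baseline.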

Read-out in assay [6]: Pselectin, SELP (gene 6403)
Nature of the assay: BSK_4H_Pselectin: BioMAP Diversity Plus: 4H Assay for Pselectin Biomarker Activity (AID 2283026). To be noted: primary human endothelial cells (HUVEC); actives raise or lower the signal. In outline:
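Bidirectional fits against DMSO gave the endpoint. Cells: primary human umbilical vein endothelium, chemical-treated for 24 h before ELISA detection of P-selectin.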

Assay [7] in a line: BSK_4H_SRB: Viability Assessment in the BioMAP Diversity Plus: 4H Assay (AID 2283027).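 Further: cells exposed to compound for 24 h before staining.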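 On AC50: curves fitted both ways versus DMSO so AC50 may be loss or gain.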 Conditions: primary human endothelial cells (HUVEC). In outline: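 Cytotoxicity read-out in primary human endothelial cells: after 24 h compound exposure, cells were TCA-fixed (10%), stained with 0.1% SRB and absorbance taken at 560 nm. Values fitted in both directions relative to DMSO.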
Assay [8] can be described thus: BSK_BE3C_SRB: Viability Assessment in the BioMAP Diversity Plus: BE3C Assay (AID 2283028). To be noted: primary human bronchial epithelial cells. In outline:
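Overt cytotoxicity was assessed as total protein in confluent human primary bronchial epithelial cultures 24 h after chemical addition, using 0.1% sulforhodamine B staining read at 560 nm.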

Read-out in assay [9]: Thrombomodulin, THBD (gene 7056)
In words: BSK_3C_Thrombomodulin: BioMAP Diversity Plus: 3C Assay for Thrombomodulin Biomarker Activity (AID 2283029). Conditions: primary human endothelial cells (HUVEC); actives raise or lower the signal. The method, boiled down:
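In a multiplexed primary-cell system, human umbilical vein endothelium received chemical and was assayed 24 h later for thrombomodulin by ELISA. Parallel cultures were SRB-stained (0.1% SRB after 10% TCA fixation, read at 560 nm) to flag cytotoxicity.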

Read-out in assay [10]: Urokinase-type plasminogen activator receptor (uPAR), PLAUR (gene 5329)
Nature of the assay: BSK_4H_uPAR: BioMAP Diversity Plus: 4H Assay for Urokinase-type plasminogen activator receptor (uPAR) Biomarker Activity (AID 2283030). Conditions: primary human endothelial cells (HUVEC); actives raise or lower the signal. In outline: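 Chemicals are dosed onto human vascular endothelial primary cells (umbilical vein). After 24 h, uPAR is read by ELISA. Gain or loss of signal is fitted relative to DMSO.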

Read-out in assay [11]: Vascular endothelial growth factor receptor 2 (Homo sapiens) (UniProt P35968)
In words: BSK_4H_VEGFRII: BioMAP Diversity Plus: 4H Assay for Vascular endothelial growth factor receptor 2 (VEGFR2) Biomarker Activity (AID 2283031).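 On AC50: cell-surface VEGFR2 protein level quantified by ELISA.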 Conditions: primary human endothelial cells (HUVEC); actives raise or lower the signal. In outline: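 VEGFRII levels on human vascular endothelial primary cells were determined by ELISA at 24 hours post-dosing, with gain- or loss-of-signal fitted against DMSO controls.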

Read-out in assay [12]: Human Leukocyte Antigen - DR isotype (HLADR), HLA-DRA (gene 3122)
In words: BSK_BE3C_HLADR: BioMAP Diversity Plus: BE3C Assay for Human Leukocyte Antigen - DR isotype (HLADR) Biomarker Activity (AID 2283032). Conditions: primary human bronchial epithelial cells; actives raise or lower the signal. The method, boiled down: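 BioMAP BE3C format: human bronchial epithelium, 24 h compound treatment, ELISA detection of HLA-DR, with bidirectional analysis relative to DMSO.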

Read-out in assay [13]: Vascular cell adhesion molecule 1 (VCAM1), VCAM1 (gene 7412)
Nature of the assay: BSK_4H_VCAM1: BioMAP Diversity Plus: 4H Assay for Vascular cell adhesion molecule 1 (VCAM1) Biomarker Activity (AID 2283033).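 On outcome: cell-surface VCAM-1 protein measured by ELISA.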 To be noted: primary human endothelial cells (HUVEC); actives raise or lower the signal. In outline:
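In this human endothelial (HUVEC) system, biomarker ELISA was run 24 h after compound addition, and total protein in parallel wells was assessed by SRB at 560 nm; DMSO served as negative control.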

Read-out in assay [14]: Interferon-gamma inducible Protein 10 (IP10), CXCL10 (gene 3627)
Nature of the assay: BSK_BE3C_IP10: BioMAP Diversity Plus: BE3C Assay for Interferon-gamma inducible Protein 10 (IP10) Biomarker Activity (AID 2283034). Conditions: primary human bronchial epithelial cells; actives raise or lower the signal. The method, boiled down: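 BE3C cells (human bronchial epithelial, primary); 24 h exposure; ELISA for IP-10; DMSO-referenced bidirectional fit.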

Read-out in assay [15]: Monokine induced gamma interferon (MIG), CXCL9 (gene 4283)
In words: BSK_BE3C_MIG: BioMAP Diversity Plus: BE3C Assay for Monokine induced gamma interferon (MIG) Biomarker Activity (AID 2283035).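 Further: MIG protein measured by ELISA in BE3C cultures after 24 h of dosing.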 To be noted: primary human bronchial epithelial cells; actives raise or lower the signal. In outline:
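ELISA quantified MIG after 24 h exposure of primary bronchial epithelial cultures, analysed in both directions relative to DMSO. Cytotoxicity tracked in parallel cultures by sulforhodamine B staining.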

Read-out in assay [16]: Plasminogen activator inhibitor-1 (PAI1), SERPINE1 (gene 5054)
In words: BSK_BE3C_PAI1: BioMAP Diversity Plus: BE3C Assay for Plasminogen activator inhibitor-1 (PAI1) Biomarker Activity (AID 2283037). Conditions: primary human bronchial epithelial cells; actives raise or lower the signal. In outline:
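In this multiplexed primary-cell system, bronchial epithelial cells receive test chemical and are sampled at 24 h. PAI-1 is read by ELISA, with DMSO serving as negative control for bidirectional fitting.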

Read-out in assay [17]: urokinase plasminogen activator (uPA), PLAU (gene 5328)
In words: BSK_BE3C_uPA: BioMAP Diversity Plus: BE3C Assay for urokinase plasminogen activator (uPA) Biomarker Activity (AID 2283038).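 On outcome: uPA protein level quantified by ELISA in cell cultures; uPA read one day after compound addition.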 Conditions: primary human bronchial epithelial cells; actives raise or lower the signal. The method, boiled down: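 Measured by ELISA: uPA from human primary bronchial epithelial cells 24 h after chemical treatment. Values derive from bidirectional curve fitting with DMSO serving as negative control. Total protein by SRB staining in parallel wells flagged overt cytotoxicity.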

Read-out in assay [18]: Urokinase-type plasminogen activator receptor (uPAR), PLAUR (gene 5329)
In words: BSK_BE3C_uPAR: BioMAP Diversity Plus: BE3C Assay for Urokinase-type plasminogen activator receptor (uPAR) Biomarker Activity (AID 2283039).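 Further: uPAR protein level measured by ELISA on the cells; cells exposed to compound for one day before measurement.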 Conditions: primary human bronchial epithelial cells; actives raise or lower the signal. The method, boiled down:
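Chemically treated human bronchial epithelial cells (lung primary) are assayed for uPAR by ELISA after 24 h, with data fitted in both directions using DMSO as negative control.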

A short description of assay [19]: BSK_3C_Vis: BioMAP Diversity Plus: 3C Assay for Morphology Visualization (AID 2283025).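 Further: fitted both ways so gain or loss versus DMSO counts.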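 On AC50: light microscopy image of cell morphology used as background control.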 Conditions: primary human endothelial cells (HUVEC). The method, boiled down:
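Light-microscopy morphology readout, 24 h exposure, human primary umbilical vein endothelium; analysed relative to DMSO with bidirectional fitting.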

Read-out in assay [20]: Transforming growth factor beta 1 (TGFb1), TGFB1 (gene 7040)
In words: BSK_BE3C_TGFb1: BioMAP Diversity Plus: BE3C Assay for Transforming growth factor beta 1 (TGFb1) Biomarker Activity (AID 2283036;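 further: TGF-b1 protein level measured by ELISA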). Conditions: primary human bronchial epithelial cells; actives raise or lower the signal. In outline: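 TGF-b1 measured via ELISA, 24 h after chemical dosing of human bronchial epithelial cells (BE3C). Overt cytotoxicity assessed in parallel by SRB (0.1%, TCA-fixed, 560 nm); analysis bidirectional relative to DMSO.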

Each structure is given as a SMILES string. Results filed as inconclusive are left out. Activity calls are given as the source filed them. How the source made its calls, unless noted: active means hit-call score of the fitted dose curve at least 0.9, where 1 is the maximum; inactive means score below 0.9.

Chain of human Vitamin D Receptor (VDR), VDR (gene 7421) (P11473 whole entry, looked up, the tested form may be a part): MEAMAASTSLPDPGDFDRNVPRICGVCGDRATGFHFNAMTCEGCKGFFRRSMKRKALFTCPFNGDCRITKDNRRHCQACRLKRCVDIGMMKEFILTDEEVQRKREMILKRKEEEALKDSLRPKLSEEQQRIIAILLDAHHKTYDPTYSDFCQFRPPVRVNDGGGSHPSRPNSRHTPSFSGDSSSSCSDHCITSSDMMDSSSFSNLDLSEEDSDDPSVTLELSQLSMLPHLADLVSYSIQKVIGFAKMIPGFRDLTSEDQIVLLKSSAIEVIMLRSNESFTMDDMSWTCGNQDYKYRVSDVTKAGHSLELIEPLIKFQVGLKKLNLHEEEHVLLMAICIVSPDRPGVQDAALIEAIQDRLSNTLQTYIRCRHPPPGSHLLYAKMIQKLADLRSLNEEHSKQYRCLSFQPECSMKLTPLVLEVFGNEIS

For `Oc1ccc(Cc2ccccc2O)cc1`, the result in [1], in assay [2], in assay [3], in assay [4], in assay [5] and in assay [6] was inactive. For the same compound, the outcome in assay [7], in [8], in [9], in assay [10], in [11] and in assay [12] was inactive. For the same compound, the outcome in [13], in assay [14], in assay [15], in [16], in [17] and in assay [18] was inactive.
The term AC50 denotes the midpoint of the concentration-response curve, whichever way the signal moves. As to `OCCN1CN(CCO)CN(CCO)C1`, the concentration at half-maximal activity (AC50) in assay [1] is 29.2 µM (active); in assay [2], 36.6 µM (active); in assay [4], 32.1 µM (active); in [19], 14.9 µM (active); in assay [6], 23.1 µM (active); in assay [7], 31.5 µM (active). Moreover, the AC50 in assay [10] was 29 µM (active); in [11], 33.9 µM (active); in assay [12], 35.5 µM (active); in [13], 29.8 µM (active). For the same compound, the outcome in assay [3], in assay [5], in assay [8], in assay [9], in [14] and in [15] was inactive. Further, the result in assay [20], in assay [16], in [17] and in assay [18] was inactive.
As for `CCCCC=O`, the outcome in assay [1], in assay [2], in assay [3], in assay [4], in [5] and in assay [19] was inactive. The outcome in assay [6], in assay [7], in assay [8], in assay [9], in assay [10] and in assay [11] was inactive. Besides, the result in assay [12], in assay [13], in assay [14], in assay [15], in assay [20] and in assay [16] was inactive. In addition, the result in assay [17] and in assay [18] was inactive.
`N=C(N)c1ccc(OCCCCCOc2ccc(C(=N)N)cc2)cc1`: the concentration at half-maximal activity (AC50) in [1] was 12.3 µM (active); in assay [19] it was 8.61 µM (active); in assay [6], 7.2 µM (active); in assay [10], 3.47 µM (active); in [12] it was 22.7 µM (active); in [14] it was 24.1 µM (active). Besides, the figures for the AC50 in [16] and in assay [17] were 10.3 µM (active) and 17.5 µM (active), respectively. Further, the outcome in assay [2], in assay [3], in assay [4], in [5], in assay [7] and in [8] was inactive. In addition, the result in assay [9], in assay [11], in assay [13], in assay [15], in [20] and in assay [18] was inactive.
For `O=C1c2ccc(O)c(O)c2C(=O)c2c(O)ccc(O)c21`, the outcome in [1], in [2], in [3], in [4], in [5] and in assay [19] was inactive. Moreover, the result in assay [6], in [7], in assay [8], in [9], in assay [10] and in assay [11] was inactive. Moreover, the outcome in [12], in assay [13], in assay [14], in assay [15], in assay [20] and in assay [16] was inactive. In addition, the outcome in [17] and in [18] was inactive.
